VACV Venus inh: qHTS for Stage-Specific Inhibitors of Vaccinia Orthopoxvirus: Venus Reporter Primary qHTS; Vaccinia virus Venus reporter expression, fluorescence; Potency, µM (top dose mostly 36.5 µM), inactives show top-dose activity change, negative = inhibition, usual class: inhibitors; hit rate 0.46% among 330,000; AID 720580, 2013; calls by dose curve; tested in A549 cells; further: on the % scale 0 is the no-effect control and ±100 the full control effect; nearly all actives have a fitted effect of over 30% in size
Pf growth 96h: Primary qHTS for delayed death inhibitors of the malarial parasite plastid, 96 hour incubation; P. falciparum luciferase reporter growth, 96 h; Potency, µM (top dose mostly 28.7 µM), inactives show at the highest dose activity change, negative = inhibition, hits mostly inhibitors; hit rate 6.9% among 320,000; AID 504834, 2011; further: on the % scale 0 is the no-effect control and ±100 the full control effect
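Parasite growth measured via integrated firefly luciferase reporter in P. falciparum. Infected erythrocytes at 2% hematocrit, 0.05% parasitemia final were treated 96 hours at 37 C under 5% CO2, and luminescence was read.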
Pf growth 48h: Primary qHTS for delayed death inhibitors of the malarial parasite plastid, 48 hour incubation; hit rate 5.9% among 310,000; P. falciparum luciferase growth in erythrocytes, 48 h; Potency, µM (titrated, usually from 28.7 µM), without a hit: at the top dose activity change, negative = inhibition, actives largely listed as inhibitors; further: on the % scale 0 is the no-effect control and ±100 the full control effect
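In quantitative HTS format, infected erythrocytes bearing luciferase-reporter parasites were treated for a single generation at 37 C. Luminescence after adding detection reagent served as the growth measure.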
Vaccinia mCherry: qHTS for Stage-Specific Inhibitors of Vaccinia Orthopoxvirus: mCherry Reporter Primary qHTS; hit rate 0.63% among 310,000; Potency, µM (series often up to 36.5 µM), for inactives: at the top dose activity change, negative = inhibition, actives largely listed as inhibitors; Vaccinia virus mCherry reporter infection, fluorescence; calls by dose curve; tested in A549 cells; further: on the % scale 0 is the no-effect control and ±100 the full control effect; nearly all actives have a fitted effect of over 35% in size
NS1 function inh: qHTS Assay for Inhibitors of Influenza NS1 Protein Function. Potency, µM (highest dose often 46.1 µM), for inactives: top-dose activity, positive = more growth. hit rate 0.4% among 270,000; calls by dose curve; further: actives are rising curves; nearly all actives have a fitted effect of over 50% in size
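Compounds were scored for reversing the slow growth caused by influenza A NS1 in S. cerevisiae, measured by optical density at 600 nm. Assay medium contained 2% galactose at pH 6.0; NS1-free yeast of the same strain were the positive control.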
HCV inh: qHTS Assay for Inhibitors of Hepatitis C Virus (HCV); Huh7.5.1 HCVcc-Cre infection, luciferase reporter, 44 h; Potency, µM (titrated, usually from 41.8 µM), without a hit: at the top dose activity change, negative = inhibition, hits mostly inhibitors; hit rate 3.4% among 340,000; AID 651820, 2012; further: on the % scale 0 is the no-effect control and ±100 the full control effect
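Cells seeded at 1,000/well and cultured 4 h, then compounds added followed by HCVcc-Cre virus (~0.5 moi). After 44 h further culture, luciferase substrate was added, plates held 15 min at room temperature, and luminescence read for 15 sec.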
Active calls of the source: *; i = inactive; ? = inconclusive; . = not tested or not shown; [ ] = another dose, or the depositor's remark. In the library only some 11% were active in any assay of this set; here they are far more common. Unless noted, the call rests on the fitted dose curve; in most records, active means well fitted inhibition curve with a large enough effect; inconclusive means small, poorly fitted or top-dose-only effect, or another doubt; inactive means no such curve, though single readings can be large or run the other way. Potency means the concentration at half of the fitted maximal effect.

SMILES | VACV Venus inh | Pf growth 96h | Pf growth 48h | Vaccinia mCherry | NS1 function inh | HCV inh
CCOC(=O)c1cnc(SCC(=O)Nc2cc(OC)ccc2OC)nc1N | ? | . | -11% | -19% | 10% | 6.3µM*
O=C(Nc1cccc(S(=O)(=O)N2CCCCCC2)c1)C1=COCCO1 | -17% | 13% | 8% | -12% | . | ?
CCN1C(=O)[C@H]2[C@H]3[C@H](O)[C@H](O)CC(=O)[C@@H]3CC[C@H]2C1=O | -8% | . | . | -10% | . | .
CSc1nc2nc3c(cc2c(=O)[nH]1)C(O)Oc1ccc(C)cc1-3 (stereo unspecified) | . | ? | 1.3µM* | . | . | -5%
Nc1ccc2nc(CCCCCCCCc3nc4ccc(N)cc4[nH]3)[nH]c2c1 | . | 6% | 7.4µM* | . | . | 7%
COc1cc(CC(=O)Nc2cccc(S(=O)(=O)N(C)c3ccccc3)c2)cc(OC)c1OC | . | . | . | . | . | 10µM*
Cc1c(NC(=O)c2c(F)c(F)c(F)c(F)c2F)c(=O)n(-c2ccccc2)n1C | -17% | -2% | -12% | -18% | -9% | 11%
O=C1CSC(=S)N1Cc1ccccc1 | -1% | . | . | i | . | .
CCOC(=O)C1(CCOc2ccccc2)CCN(Cc2cccc3c2OCO3)CC1 | -18% | -1% | ? | -8% | -1% | 10µM*
C[n+]1ccc(/C=C/c2cccs2)cc1 | . | 2.3µM* | 2.9µM* | . | -3% | ?
COc1ccc(S(=O)(=O)N(Cc2ccccc2)c2ccccc2C(=O)O)cc1 | -9% | 13µM* | 2% | -21% | ? | -3%
COc1ccccc1Oc1cn[nH]c1-c1ccc(OCC(=O)NN)cc1O | . | ? | 8%[0.00184 µM] | . | 14% | 10%
CN(C)CCC(c1ccc(Cl)cc1)c1ccccn1 (stereo unspecified) | -19% | 6% | -25% | -2% | -8% | ?
O=C(c1cccs1)N1N=C(c2ccccc2)CC1c1ccccc1 (stereo unspecified) | -18% | 2.6µM* | ? | -14% | 13% | 14µM*
Cc1onc(-c2c(Cl)cccc2Cl)c1C(=O)Nc1ccc2c(c1)OCCO2 | -6% | 76% | ? | -20% | -4% | ?
Cc1ccc(S(=O)(=O)N2CCN(Cc3cc(C(C)(C)C)ccc3O)CC2)cc1 | . | ? | 12µM* | . | -2% | ?
Cc1ccc(S(=O)(=O)N2CCCCC2)cc1NC(=O)c1cncc(Br)c1 | -28% | ? | ? | -29% | . | -21%
CNC(=S)N1CCN(C(c2ccccc2)c2ccccc2)CC1 | -11% | 9% | -22% | -15% | 1% | -1%
Cc1cc2cc(CNC(=O)c3ccc(Br)o3)ccc2[nH]1 | 50% | ? | ? | 19% | 0% | -19%
COc1ccc(CC(=O)c2ccc(OC)c(OC)c2C)cc1OC | -22% | 10µM* | ? | -18% | 0% | ?
Cc1ccc(S(=O)(=O)N2CCCCC2C(=O)NCc2ccco2)cc1 (stereo unspecified) | -1% | 5.2µM* | ? | -13% | 2% | -11%
CCOC(=O)c1sc(NC(=O)CSc2ncccn2)nc1C | -20% | 13µM* | 50% | -25% | 2% | 16µM*
O=C(/C=C/N1CCN(Cc2ccccc2)CC1)C(F)(F)F | . | 8% | -3% | . | 4% | 7%
CN1C[C@@H]2C[C@@H](C3=Cc4cc(Cl)ccc4OC3)N3CCC[C@@]23C1=O | -16% | 5% | -25% | -19% | 0% | ?
CCCn1c(=O)[nH]c(=O)c2c(C(F)(F)F)cc(-c3ccc(C)cc3)nc21 | 3% | 2.6µM* | 40% | i | . | 6%
SMILES | VACV Venus inh | Pf growth 96h | Pf growth 48h | Vaccinia mCherry | NS1 function inh | HCV inh
CC(C)CCN1CCN(Cc2cccn2-c2cccnc2)CC1CCO (stereo unspecified) | . | ? | -9% | . | 0% | 21%
CNC(=S)NNC(=O)c1oc2nc(-c3ccccc3)cc(C)c2c1N | -6%[7.34 µM] | -3% | 11% | -14%[7.34 µM] | 2% | 13%
C/C(CC(=O)Nc1cc(C)ccn1)=N\NC(=O)C(=O)Nc1cccc(C)c1 | -12% | 1.5µM* | 82% | -16% | 1% | 20%
CCCCC[C@H](O)/C=C/[C@H]1[C@H](O)CC(=O)[C@@H]1C/C=C\CCCC(=O)O | . | -29% | -14% | . | . | .
COc1cc2c3c(c1OC)-c1cc(O)ccc1CC3NCC2 (stereo unspecified) | -13% | 38% | -12% | . | 6% | -16%
CSc1cccc(NC(=O)c2cc3c(COC(C)=O)cnc(C)c3oc2=O)c1 | -5% | . | . | -12% | . | .
COCCn1c(SCC(=O)Nc2nnc(C)s2)nnc1-c1ccncc1 | . | ? | 17% | . | 6% | 7%
COc1cccc(/C=N/NC(=O)C(C)Sc2ccccc2)c1 (stereo unspecified) | -7% | 84% | 12% | -7% | -10% | -21%
CN(C(=O)c1ccc2c(=O)n3c(nc2c1)CCCCC3)c1ccccc1F | . | ? | 7% | . | 0% | 4%
CCC(C(=O)NCc1ccco1)N(C(=O)CNS(=O)(=O)c1ccccc1)C1CCCCC1 (stereo unspecified) | -7% | 6.6µM* | . | ? | -1% | 28%
OCCCNc1cc(-c2ccnc(Nc3cccc(Cl)c3)n2)ccn1 | 1µM* | 0.41µM* | 0.74µM* | ? | -48% | 2µM*
COc1ccc(CN(CC(O)COCc2ccccc2)S(=O)(=O)c2ccccc2Br)cc1 (stereo unspecified) | ? | . | . | -29% | . | ?
CCOC(=O)c1cnc2c(C)cccc2c1NCCc1ccc(OC)c(OC)c1 | -10% | 4.1µM* | ? | -8% | -6% | ?
Cc1ccc(CNC(=O)c2cc(-c3ccccc3)nn2CC2CC(c3cccnc3)=NO2)cc1 (stereo unspecified) | -10% | . | . | -14% | . | 0%
COC(=O)CCC(=O)OC1(C)C(=O)C2=CN(CC(C)C)C(c3ccc(OC)cc3)=CC2=C(Br)C1=O (stereo unspecified) | . | 13µM* | ? | . | 30% | .
CCN(Cc1ccncc1)C(=S)Nc1c(C)cccc1C | -4% | 2.1µM* | 22% | -11% | 7% | 8%
Cc1cccc(/C=C2/SC(=O)N(Cc3ccccc3)C2=O)n1 | -17% | 2.6µM* | . | -12% | 1% | 9%
Nc1c2c(nc3c1CCC3)CCCC2 | . | 3.8µM* | 4.8µM* | . | . | .
CCOC(=O)N1CCC(N(CCOC)C(=O)Nc2ccc(CC)cc2)CC1 | -10% | 7.4µM* | -26% | i | -12% | -27%
CCOC(=O)C1CCN(S(=O)(=O)c2cccc3nonc23)CC1 | -3% | 85% | 7% | -8% | -4% | -10%
O=C(Cc1ccccc1)N/N=C/C=C/c1cccc([N+](=O)[O-])c1 | 11% | 6% | 7% | 7% | -14% | 12%
CCCCOC(=O)Nc1nc(CC(=O)OCC)cs1 | . | . | 13% | . | 0% | -9%

High-throughput results as filed in PubChem.
